Among the data in PMC8384837, “Expanding the binding specificity for RNA recognition by a PUF domain” are binding signal values, retold here.

Assay in all cases: yeast three-hybrid, YBZ-1, SC-Leu-His + 0.5 mM 3-AT, 4 days
Common to all, as to details: tags: N-Gal4 AD-HA kept; label: inside an RPR1-promoter hybrid RNA with tandem MS2 sites; ssRNA

One assay has as its target PUM1 PUF domain R5-KNW (Homo sapiens, UniProt Q14671 828-1176, C1007K;R1008N;Q1011W). The method in brief: (§1)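 The interaction score is the logarithmic change in variant frequency from input to selection. It uses log2, with a pseudocount of 1 for absent variants, and frequencies came from PCR-amplified, Illumina-sequenced repeat regions. The libraries were Pumilio-1 PUF domains randomized at the three base-contacting residues per repeat, co-expressed with matching RNA elements in strain YBZ-1 (LexA–MS2 coat fusion, HIS3 reporter). Plating lasted four days on SC-Leu (input) or SC-Leu-His + 0.5 mM 3-AT (selection).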

In a further assay the target is PUM1 PUF domain R5-RGM (Homo sapiens, UniProt Q14671 828-1176, C1007R;R1008G;Q1011M). The method in brief: as §1
The next assay addresses PUM1 PUF domain R2-SWP (Homo sapiens, UniProt Q14671 828-1176, N899S;Y900W;Q903P). Put shortly: as §1
The next assay has as its target PUM1 PUF domain R1-IRR (Homo sapiens, UniProt Q14671 828-1176, S863I;Q867R). The method in brief:
as §1

In the next assay the target is T1, PUM1 PUF domain R6-AFE (Homo sapiens, UniProt Q14671 828-1176, N1043A;Y1044F;Q1047E).
T1 sequence: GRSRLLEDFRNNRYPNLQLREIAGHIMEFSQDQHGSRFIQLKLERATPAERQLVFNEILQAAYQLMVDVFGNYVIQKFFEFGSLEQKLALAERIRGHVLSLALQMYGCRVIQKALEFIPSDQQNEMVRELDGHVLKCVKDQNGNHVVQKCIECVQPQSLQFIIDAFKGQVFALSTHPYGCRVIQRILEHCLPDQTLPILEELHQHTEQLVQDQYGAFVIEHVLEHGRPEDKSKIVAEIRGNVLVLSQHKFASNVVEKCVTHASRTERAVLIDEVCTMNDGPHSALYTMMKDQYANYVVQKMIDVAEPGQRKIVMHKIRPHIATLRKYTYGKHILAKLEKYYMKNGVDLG
Put shortly:
as §1

Another assay deals with PUM1 PUF domain R7-KHR (Homo sapiens, UniProt Q14671 828-1176, S1079K;N1080H;E1083R). Put shortly: as §1
For another assay, the target named is PUM1 PUF domain R8-KKP (Homo sapiens, UniProt Q14671 828-1176, N1122K;Y1123K;Q1126P). The method in brief: as §1
The target of another assay is PUM1 PUF domain R4-PWV (Homo sapiens, UniProt Q14671 828-1176, N971P;H972W;Q975V). Put shortly: as §1
Another assay deals with PUM1 PUF domain R4-APG (Homo sapiens, UniProt Q14671 828-1176, N971A;H972P;Q975G). Put shortly: as §1
A further assay concerns the target PUM1 PUF domain R3-FYA (Homo sapiens, UniProt Q14671 828-1176, C935F;R936Y;Q939A). Put shortly: as §1

In the case of “GGCUAGAACUAGUGGAUCCCCCGGCGCCCGGCGGCUCGAGCCCGGGUAAGUGUUAAUAGUCUGCAUGCCGCCGGGCGCCAUGCCUGCAGGUCGACUCUAGAAAACAUG”, the binding signal with PUM1 PUF domain R5-KNW is 2.79 log2 enrichment (interaction score); with PUM1 PUF domain R5-RGM, 3.6 log2 enrichment (interaction score).
Regarding “GGCUAGAACUAGUGGAUCCCCCGGCGCCCGGCGGCUCGAGCCCGGGUAAGUGUAAAGAGUCUGCAUGCCGCCGGGCGCCAUGCCUGCAGGUCGACUCUAGAAAACAUG”, in the assay with PUM1 PUF domain R2-SWP, the binding signal is 7.17 log2 enrichment (interaction score).
For “GGCUAGAACUAGUGGAUCCCCCGGCGCCCGGCGGCUCGAGCCCGGGUAAGUGUAAAUUGUCUGCAUGCCGCCGGGCGCCAUGCCUGCAGGUCGACUCUAGAAAACAUG”, the binding signal with PUM1 PUF domain R1-IRR is 2.12 log2 enrichment (interaction score).
Consider “GGCUAGAACUAGUGGAUCCCCCGGCGCCCGGCGGCUCGAGCCCGGGUAAGUGGAAAUAGUCUGCAUGCCGCCGGGCGCCAUGCCUGCAGGUCGACUCUAGAAAACAUG”, for which the binding signal with PUM1 PUF domain R6-AFE is 3.97 log2 enrichment (interaction score).
Regarding “GGCUAGAACUAGUGGAUCCCCCGGCGCCCGGCGGCUCGAGCCCGGGUAAGUCUAAAUAGUCUGCAUGCCGCCGGGCGCCAUGCCUGCAGGUCGACUCUAGAAAACAUG”, the binding signal in the assay with PUM1 PUF domain R7-KHR was 5.64 log2 enrichment (interaction score).
Consider “GGCUAGAACUAGUGGAUCCCCCGGCGCCCGGCGGCUCGAGCCCGGGUAAGCGUAAAUAGUCUGCAUGCCGCCGGGCGCCAUGCCUGCAGGUCGACUCUAGAAAACAUG”, for which the binding signal with PUM1 PUF domain R8-KKP was 3.24 log2 enrichment (interaction score).
For the sequence “GGCUAGAACUAGUGGAUCCCCCGGCGCCCGGCGGCUCGAGCCCGGGUAAGUGUACAUAGUCUGCAUGCCGCCGGGCGCCAUGCCUGCAGGUCGACUCUAGAAAACAUG”, the binding signal in the assay with PUM1 PUF domain R4-PWV is 5.39 log2 enrichment (interaction score); in the assay with PUM1 PUF domain R4-APG, 0.78 log2 enrichment (interaction score).
Turning to “GGCUAGAACUAGUGGAUCCCCCGGCGCCCGGCGGCUCGAGCCCGGGUAAGUGAAAAUAGUCUGCAUGCCGCCGGGCGCCAUGCCUGCAGGUCGACUCUAGAAAACAUG”, the binding signal in the assay with PUM1 PUF domain R6-AFE was 3.96 log2 enrichment (interaction score).
On to “GGCUAGAACUAGUGGAUCCCCCGGCGCCCGGCGGCUCGAGCCCGGGUAAGUGUAAUUAGUCUGCAUGCCGCCGGGCGCCAUGCCUGCAGGUCGACUCUAGAAAACAUG”, for which, in the assay with PUM1 PUF domain R3-FYA, the binding signal is 4.01 log2 enrichment (interaction score).
